# TSHR antagonist: human thyrotropin receptor antagonism. P16473. TSHR-expressing cells, TSH-stimulated cAMP HTRF, 2 h; hits give low values. activity change, negative = inhibition, % at 11.5 µM. 0.2% of 330,000 active. AID 504810;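 active = activity change below a set negative limit, meaning inhibition stronger than a set level, cut at about -70% in these data; inconclusive = activity change between two set negative limits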
# Target sequence (P16473 whole entry, looked up): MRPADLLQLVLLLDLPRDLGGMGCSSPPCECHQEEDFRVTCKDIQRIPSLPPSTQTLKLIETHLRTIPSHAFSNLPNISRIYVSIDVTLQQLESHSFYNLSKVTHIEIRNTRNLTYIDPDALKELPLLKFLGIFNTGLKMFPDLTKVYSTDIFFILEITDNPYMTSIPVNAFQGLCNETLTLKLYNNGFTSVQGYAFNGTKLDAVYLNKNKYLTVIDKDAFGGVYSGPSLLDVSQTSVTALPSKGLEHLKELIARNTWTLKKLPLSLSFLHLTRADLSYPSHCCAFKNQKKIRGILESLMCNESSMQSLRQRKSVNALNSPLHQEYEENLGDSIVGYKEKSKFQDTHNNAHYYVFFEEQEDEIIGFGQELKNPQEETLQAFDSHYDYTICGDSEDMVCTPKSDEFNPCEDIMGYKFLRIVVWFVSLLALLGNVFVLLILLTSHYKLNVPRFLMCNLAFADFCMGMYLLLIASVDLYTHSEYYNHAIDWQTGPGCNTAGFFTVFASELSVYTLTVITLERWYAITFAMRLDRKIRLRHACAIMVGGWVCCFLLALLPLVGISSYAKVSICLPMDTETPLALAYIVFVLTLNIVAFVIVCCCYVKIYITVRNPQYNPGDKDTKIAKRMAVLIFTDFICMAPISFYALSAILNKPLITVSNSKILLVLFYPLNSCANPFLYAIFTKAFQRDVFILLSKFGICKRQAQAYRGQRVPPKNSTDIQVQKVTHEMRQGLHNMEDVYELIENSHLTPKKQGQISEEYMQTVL
#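 TSHR-expressing cells were treated with compounds, then stimulated with TSH at EC80 (4nM final) for 2 hours at 37 deg C. Cellular cAMP was measured by HTRF competition between lysate cAMP and cAMP-d2 for a cryptate-labelled anti-cAMP antibody.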
# VP16 counter: Gal4-VP16 reporter inhibition counter-screen; Drosophila S2 Gal4-VP16 UAS-luciferase, luminescence, 20 h; Potency, µM (top dose mostly 53.6 µM), inactives show top-dose activity, negative = inhibition, most hits filed as inhibitors; 3.5% of 310,000 active;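 note: Gal4-VP16 expression switched on by copper sulfate through the metallothionein promoter; potency is the fitted concentration of half-maximal effect; nearly all actives have a fitted effect of over 50% in size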
# RORgamma inh: inhibitors of mouse ROR gamma transcriptional activity; Potency, µM (top dose mostly 53.6 µM), for the others: top-dose activity change, negative = inhibition, hits mostly inhibitors; P51450; 5.4% of 310,000 active; AID 2551; Drosophila S2 Gal4-RORgamma UAS-luciferase reporter, 20 h; note: potency is the fitted concentration of half-maximal effect; nearly all actives have a fitted effect of over 60% in size
#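 Read-out: Photinus luciferase luminescence; inhibitors lower reporter signal. Insect Schneider cells with Gal4-ROR gamma fusion under metallothionein promoter, UAS reporter; 700 uM final copper sulfate induction, 20 hr, ambient temperature.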
# FBPA coupling cs: coupling enzyme interference in Giardia aldolase counter-screen | AID 2472 | activity change, negative = inhibition, % at 58.2 µM, hits read low | 0.67% of 290,000 active | coupling enzyme system counterscreen, AmpLite Red fluorescence; in the data active = activity change below about -30%
#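 Fluorescence at 525 nm excitation and 598 nm emission measured inhibition of the coupled detection system without aldolase. Compounds (at 57.5 uM final) were preincubated 10 min at room temperature with coupling enzyme reagent before a 20 min substrate/AmpLite Red step.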
# ELG1 DNA repair: blocks ELG1-dependent DNA repair in HEK293T cells; HEK293T ELG1-luciferase reporter, luminescence, 16 h; DNA damage induced by 5-fluorouridine; 2.3% of 330,000 active; Potency, µM (highest dose often 46.1 µM), for the others: at the top dose activity change, negative = inhibition, hits mostly inhibitors; note: potency is the fitted concentration of half-maximal effect; nearly all actives have a fitted effect of over 55% in size
#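 HEK293T cells expressing luciferase-tagged ELG1 (2,000/well) received 5-Fluorouridine plus compound or DMSO for 16 hr at 37 °C. Luciferase was read by ONE-Glo luminescence after 30 min at room temperature.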
# Starred values were filed as active, the others as inactive; ? = inconclusive; nt = no result given; ! = not confirmed by another sample; [ ] = another dose, or the depositor's remark. Compounds with a hit are over-represented: about 8% of the library has one in this group of screens. Unless noted, calls come from the whole dose curve; as a rule, active = well fitted curve in the direction sought with a large enough effect; inconclusive = small, poorly fitted or top-dose-only effect, or another doubt; inactive = no such curve, though single readings can be large; an effect the other way counts as inactive or inconclusive. % is set by controls: 0 for no effect and ±100 for the full control effect.
SMILES,TSHR antagonist,VP16 counter,RORgamma inh,FBPA coupling cs,ELG1 DNA repair
CC1CN(c2nc3ccccc3nc2SCC(=O)Nc2ccc(F)cc2)CC(C)O1 (stereo not given),-5.6,3.2%,-26.1%,0.8,16.4µM*
c1ccc(COc2cccc(CNCc3ccccn3)c2)cc1,-15.4,-18.7%,11.2µM*,0.4,-14.6%
c1cnc2c(SCc3ccc(-c4nnco4)cc3)cccc2c1,-1.6,-1.8%,?,-3.2,?
CSCCC(=O)N1CCCC(N2CCN(c3cccc(C(F)(F)F)c3)CC2)C1 (stereo not given),-0.1,-2.0%,25.8%,0.4,-12.0%
COc1ccc(NC(=O)C(=O)N2N=C(C(C)C)CC2(O)C(F)(F)F)cc1 (stereo not given),-21.0,?,7.94µM*,0.2,-2.9%
Cc1[nH]c2ccccc2c1C(=O)COC(=O)C1CC(O)CN1S(=O)(=O)c1ccc(Cl)cc1 (stereo not given),-7.7,nt,nt,nt,-20.1%
CCOc1cc(N2CCOCC2)c(OCC)cc1NC(=O)c1ccccc1,-23.2,-21.6%,-3.1%,-12.2,?
CC(C)(C)c1ccc(C(=O)NC(=S)N2CCCCCC2)cc1,-7.9,0.501µM*,0.282µM*,nt,0.9%
O=C(Nc1ccccc1)C1=C[C@@H](c2ccc(Br)cc2)C[C@@H](OCCCCO)O1,-37.1,7.08µM*,?,-4.4,?
CC(C)N(C(=O)CSc1nc2ccccc2n1-c1ccccc1)C(C)C,-35.5,?,11.2µM*,nt,-11.3%
COc1ccc(C2C(C(=O)c3cccs3)=C(O)C(=O)N2CCN2CCOCC2)c(OC)c1 (stereo not given),-7.7,0.9%,0.6%,-0.8,11.8%
COc1cc(/C=N/NC(=O)NC23CC4CC(CC(C4)C2)C3)ccc1O,-3.4,-2.5%,25.6%,-0.9,16.0%
COC(=O)C/C=C/N(Cc1ccccc1OC)S(=O)(=O)CCl,-17.2,nt,nt,nt,10.5%
CC1(C)Cc2c(cnn2-c2cccc(F)c2)C(NC(=O)CSc2ccccn2)C1 (stereo not given),-21.6,-2.6%,4.7%,0.8,1.4%
COc1ccc(-n2ncc3c2CC(C)(C)CC3NC(=O)CCN2CCCCC2=O)cc1 (stereo not given),49.9,3.3%,0.5%,nt,13.0%
OC(CNC1CCCc2ccccc21)COc1ccc2ccccc2c1 (stereo not given),-1.4,2.1%,-0.8%,0.3,-15.1%
Cc1nc(S/C(=C\c2ccc(OCc3ccccc3Cl)cc2)C(=O)O)n[nH]1,36.8,?,1µM*,5.3,?
O=C(Nc1nc2ccccc2s1)c1ccccc1,-12.7,?,10µM*,-1.4,?
COc1ccc(C(C)NC(=S)NC2CCCC2)cc1OC (stereo not given),24.1,?,?,3.8,4.3%
C/C(CCN1CCCCc2nc(C)c(C)cc21)=N\OC[C@@H](O)COCc1ccco1,nt,-11.7%[10 µM],10.8%[10 µM],-0.4,nt
Cc1ccc(C(C)NC(=S)NC2CCCCC2)c(C)c1 (stereo not given),8.8,3.55µM*,3.16µM*,-4.5,?
COc1cc(/C=C2/C(=O)c3cccc([N+](=O)[O-])c3C2=O)c(Br)cc1O,4.0,35.5µM*,?,-8.7,?
COc1ccc(C(CNC(=O)c2cccc(S(=O)(=O)NCc3ccccc3)c2)N(C)C)cc1 (stereo not given),-0.2,16.9%,7.6%,nt,13.8%
O=C(CCCCl)NC(=S)Nc1ccc(CN2CCOCC2)cc1,13.2,2.9%,-22.0%,1.2,18.3%
O=C(Nc1ccc(Cl)cc1)Nc1ccc(N2CCOCC2)cc1,5.3,9.0%,20.8%,0.4,?
SMILES,TSHR antagonist,VP16 counter,RORgamma inh,FBPA coupling cs,ELG1 DNA repair
Clc1ccc(Cn2c(CN3CCCC3)nc3ccccc32)cc1,-3.4,7.08µM*,2µM*!,-12.8,-1.5%
Cc1ccc(-n2c(CNc3ccc(C)c(Cl)c3)n[nH]c2=S)cc1,-7.7,-16.6%,2.51µM*,2.1,-16.9%
CCCCC1=CC2=CC(=O)C(C)(OC(=O)CC)C(=O)C2=CN1C1CCCCC1 (stereo not given),-2.5,-0.1%,0.8%,-19.5,-0.1%
N/C(Cn1cncn1)=N\NC(=O)c1ccc(Cl)cc1Cl,-0.3,?,?,2.7,-4.6%
CCN(CC)S(=O)(=O)c1ccc(C)c(NC(=O)COc2ccc3c(C)cc(=O)oc3c2)c1,4.5,-5.4%,30.7%,0.2,?
CC(/C=C/c1ccc2c(c1)OCO2)=N/NC(=O)c1ccncc1,5.2,17.8µM*,5.62µM*,2.1,2.6%
CCN1C(=O)c2ccc(C(=O)Nc3cccc(C(=O)O)c3)cc2C1=O,17.0,?,10µM*,3.4,-2.7%
Cc1nn(C)c(C)c1NC(=O)CCCSc1nc(-c2ccco2)cc(C(F)(F)F)n1,1.9,-6.0%,?,3.7,25.9µM*

# From PubChem
